# In PubChem BioAssay (NCATS):
# Values without a mark were called inactive. Results filed as inconclusive are left out. A call without a number means that no potency is given here. Active and inactive are the calls of the source. Calls come from the whole dose curve; as a rule, active = well fitted curve in the direction sought with a large enough effect; inconclusive = small, poorly fitted or top-dose-only effect, or another doubt; inactive = no such curve, though single readings can be large; an effect the other way counts as inactive or inconclusive. *1 amine or outer side, *2 acyl side, *3 side chain or, on linkers, in order; H or OH if unused. Where a SMILES comes first, the peptide text is derived from it. [ ]: non-standard residue; d: D form. The star is where a group is joined. ξ: configuration not given here. X9 = CCC(C)(N*)C(=O)C1CC[C@@H](C(=O)N[C@@H](Cc2ccccc2)C(=O)NCC(=O)O)N1; X8 = O=C([C@@H]1CC(O)CN1[*:1])[*:2]; aIle = CC[C@@H](C)[C@H](N)C(=O)O; Thr(3ξ) = CC(O)[C@H](N)C(=O)O; PhAc = O=C(Cc1ccccc1)*; ξIva = CCC(C)(N)C(=O)O; Aib = CC(C)(N)C(=O)O
# Key:
# [1] = system: Nanoluciferase (engineered Oplophorus gracilirostris luciferase); test: Primary Nanoluciferase (NLuc) qHTS assay for identification of artifact compounds. (AID 1845222);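 note: NLuc secreted into diluted conditioned medium of S16 cells; series mostly up to about 54 µM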
# Method in brief: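 qHTS format, against NLuc in S16 cell-conditioned medium. Nano-Glo substrate 1:100 was added after 15 min at room temperature. Luminescence was taken after a further 5 min.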
# [2] = Primary redox qHTS assay for identification of artifact compounds. (AID 1845223)
# Method in brief: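 Amplex Red (25 uM) and HRP (250 mU/mL) in HBSS, with compounds for 15 min, then 250 uM DTT for 30 min, room temperature, dark. Fluorescence 525/598 nm read; normalized to DMSO and 10 uM DA3003; Hill fit.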
SMILES,Potency [1],Potency [2],"activity, negative = inhibition [1]",redox activity (% of DA3003) [2]
C=CCc1ccc(O[C@@H]2O[C@H](CO)[C@@H](O)[C@H](O)[C@H]2O)c(O[C@@H]2O[C@H](CO)[C@@H](O)[C@H](O)[C@H]2O)c1,inactive,inactive,,
O=C(O)CC1CCC(c2ccc(NC(=O)c3nnc(Nc4ccc(F)c(F)c4)o3)cc2)CC1 (stereo unspecified),inactive,inactive,,
O=C(NC1Cc2ccccc2N(C[C@@H](O)CO)C1=O)c1cc2cc(Cl)sc2[nH]1 (stereo partly specified),inactive,inactive,,
O=C(Cc1ccccc1)OC[C@H]1O[C@H](O[C@H]2O[C@H](CO)[C@@H](O)[C@H](O)[C@H]2O)[C@H](O)[C@@H](O)[C@@H]1O,inactive,inactive,,
CC(C)=CCc1cc(O[C@@H]2O[C@H](CO[C@@H]3OC[C@](O)(CO)[C@H]3O)[C@@H](O)[C@H](O)[C@H]2O)ccc1O,inactive,inactive,,
Cc1c(NC(=O)N2CCOCC2)ccc2c1c1ccccc1n2C(C)C,inactive,inactive,,
O=C(O)c1ccncc1Nc1nn(CCN2CCC(F)(F)CC2)c2ccc(F)cc12,inactive,inactive,,
O=C(/C=C/c1ccc(O)cc1)OC[C@H]1O[C@H](O[C@@]2(CO)O[C@@H](CO)[C@H](O)[C@H]2O)[C@H](O)[C@@H](O)[C@@H]1O,inactive,inactive,,
O=C(O)c1cccc(C(=O)CCC2OC(n3cnc4c(=O)[nH]cnc43)C(O)C2O)c1 (stereo unspecified),inactive,inactive,,
CC(C)C1(O)C=C2C(=O)CC3C(C)(C(=O)O)CCCC3(C)C2CC1 (stereo unspecified),inactive,inactive,,
CC[C@@H]1C(=O)O[C@]23C=C[C@@H]4C(C(=O)OC)=CO[C@H](O[C@@H]12)[C@@H]43,inactive,inactive,,
C=CC(C)(O)CC/C=C(\C)C(=O)O[C@@H]1[C@@H](O)[C@H](OC(C)(C=C)CC/C=C(\C)C(=O)O[C@@H]2O[C@H](CO)[C@@H](O)[C@H](O)[C@H]2O)O[C@H](CO)[C@H]1OC(=O)/C(C)=C/CCC(C)(O)C=C (stereo partly specified),,,0.542% [at 11.6 µM],-5.92% [at 11.5 µM]
CC(C)(OC1OC(CO)C(O)C(O)C1O)C1CCC(O)(CO)C2CC(=O)C(C)(O)C2C1 (stereo unspecified),inactive,inactive,,
C=C1[C@H](OC(C)=O)[C@H]2[C@@H](OC(=O)c3ccccc3)[C@@H](C)C[C@]2(O)[C@@H](OC(C)=O)[C@H](C)/C=C/C(C)(C)C(=O)[C@H](OC(C)=O)[C@H]1OC(C)=O,inactive,inactive,,
Cn1cc(Nc2cnccc2C(=O)O)c2cccnc21,inactive,inactive,,
COc1cc(C[C@@]2(O)CO[C@@H](c3ccc(O[C@@H]4O[C@H](CO)[C@@H](O)[C@H](O)[C@H]4O)c(OC)c3)[C@H]2CO)ccc1O,inactive,inactive,,
CC(=O)/C=C/C1(O)C(C)=CC(=O)CC1(C)C (stereo unspecified),inactive,inactive,,
Oc1ccccc1-c1cc(-c2ccccc2F)[nH]n1,inactive,inactive,,
CC[C@@H](C)[C@H](NC(=O)C(C)(C)NC(=O)[C@H](CCC(N)=O)NC(=O)C(C)(CC)NC(=O)[C@H](Cc1c[nH]c2ccccc12)NC(C)=O)C(=O)N[C@H](C(=O)NC(C)(C)C(=O)N[C@@H](CC(C)C)C(=O)NC(C)(C)C(=O)N1CCC[C@H]1C(=O)N[C@@H](CCC(N)=O)C(=O)NC(C)(C)C(=O)N1CC(O)C[C@H]1C(=O)NC(C)(CC)C(=O)C1CC[C@@H](C(=O)N[C@@H](Cc2ccccc2)C(=O)NCC(=O)O)N1)C(C)O (stereo partly specified) (Ac-W[ξIva]Q[Aib][aIle][Thr(3ξ)][Aib]L[Aib]PQ[Aib][X8]-X9),,,-3.07% [at 6.45 µM],8.28% [at 6.41 µM]

SMILES,Potency [1],Potency [2],"activity, negative = inhibition [1]",redox activity (% of DA3003) [2]
C[C@H]1CC[C@H]2[C@@H](C=C[C@@](C)(O)[C@]2(C)C(=O)CCO)C1,inactive,inactive,,
OC[C@@]1(O)CO[C@H](OC[C@H]2O[C@@H](OC(CCCCc3ccc(O)cc3)CCc3ccc(O)cc3)[C@H](O)[C@@H](O)[C@@H]2O)[C@@H]1O (stereo partly specified),inactive,inactive,,
C/C=C(/C)C(=O)O[C@H]1C[C@]2(C)O[C@@H]2[C@@H](OC(C)=O)[C@@]2(C)CC[C@@](O)(C(C)C)[C@H]12,inactive,inactive,,
CC1C(O)C(O)C2C(C(=O)OCCc3ccc(O)cc3)=COC(O[C@@H]3O[C@H](CO)[C@@H](O)[C@H](O)[C@H]3O)C12 (stereo partly specified),inactive,inactive,,
C=C1C(O)CCC2(C)CC3(OC)OC(=O)C(C)=C3CC12 (stereo unspecified),inactive,inactive,,
CCOC(=O)CNC(=O)[C@@H]1CCCN1C(=O)Cc1ccccc1 (PhAc-Pro-Gly-OEt),inactive,inactive,,
C/C=C(\C)C(=O)OCC1OC(OC2OC(CO)C(O)C(O)C2O)C(O)C(O)C1O (stereo unspecified),inactive,inactive,,
C=C1C(OC(C)=O)CCC2(C)CC3(O)OC(=O)C(C)=C3CC12 (stereo unspecified),inactive,inactive,,
Cc1cccc(NC(=O)CN2CCC(c3ccccn3)CC2)c1,inactive,inactive,,
CC1=CC(=O)C(=C(C)C)CC2C(C)(O)CCC12O (stereo unspecified),inactive,inactive,,
COC(=O)C[C@H]1C(C)(C)[C@H](OC(=O)C(C)C)C2CC3=C4CC(=O)O[C@@H](c5ccoc5)[C@]4(C)CCC3[C@@]1(C)C2=O (stereo partly specified),inactive,inactive,,
O=C(NC1CCN(CC(F)(F)F)CC1)c1ccc(-c2cccc(F)c2)nc1,inactive,inactive,,
CC1=CC(=O)[C@]2(O[C@@H]3O[C@@H](C)[C@H](O)[C@@H](O)[C@H]3O)C=CO[C@@H](O[C@@H]3O[C@H](CO)[C@@H](O)[C@H](O)[C@H]3O)[C@H]12,inactive,inactive,,
CC(C)(O)C1CC=C(C(=O)OC[C@H]2O[C@@H](Oc3cc(C(=O)O)cc(O)c3O)[C@H](O)[C@@H](O)[C@@H]2O)CC1 (stereo partly specified),inactive,inactive,,
CC(C)=C1C[C@@]2(C)C(=CC1=O)CC[C@@H](O)[C@@H]2C,inactive,inactive,,
C=C(C)[C@H]1CC[C@]2(C(=O)O)CC[C@]3(C)C(CCC4[C@@]5(C)CCC(=O)C(C)(C)C5CC[C@]43C)C12 (stereo partly specified),inactive,inactive,,
COC(=O)C1=COC(OC2OC(CO)C(O)C(O)C2O)C2C(COC(=O)/C=C/c3ccc(O)cc3)C(O)C(O)C12 (stereo unspecified),inactive,inactive,,
COc1cccc(Cn2ncc3c4sc(S(C)=O)cc4n(C)c3c2=O)c1 (stereo unspecified),inactive,inactive,,
C/C1=C\CC(C)(C)/C=C/C/C(C(=O)O)=C/CC1,inactive,inactive,,
